# Measurements: PubChem BioAssay (NCATS)
# Inconclusive results are not listed. Where a call stands in place of a potency, no number is given. The source made the active and inactive calls. Calls come from the whole dose curve; as a rule, active = well fitted inhibition curve with a large enough effect; inconclusive = small, poorly fitted or top-dose-only effect; inactive = flat fitted curve, though single readings scatter.
# Assays:
# [1] = molecular target: Ubiquitin carboxyl-terminal hydrolase 1 (Homo sapiens) (UniProt O94782); test: Inhibitors of USP1/UAF1: Pilot qHTS (AID 504865); conditions: purified USP1/UAF1, Ub-rhodamine cleavage fluorescence; series mostly up to 114 µM; note: nearly all actives have a fitted effect of over 35% in size; note: potency is the fitted concentration of half-maximal effect
# Sequence of Ubiquitin carboxyl-terminal hydrolase 1 (Homo sapiens) (O94782 whole entry, looked up): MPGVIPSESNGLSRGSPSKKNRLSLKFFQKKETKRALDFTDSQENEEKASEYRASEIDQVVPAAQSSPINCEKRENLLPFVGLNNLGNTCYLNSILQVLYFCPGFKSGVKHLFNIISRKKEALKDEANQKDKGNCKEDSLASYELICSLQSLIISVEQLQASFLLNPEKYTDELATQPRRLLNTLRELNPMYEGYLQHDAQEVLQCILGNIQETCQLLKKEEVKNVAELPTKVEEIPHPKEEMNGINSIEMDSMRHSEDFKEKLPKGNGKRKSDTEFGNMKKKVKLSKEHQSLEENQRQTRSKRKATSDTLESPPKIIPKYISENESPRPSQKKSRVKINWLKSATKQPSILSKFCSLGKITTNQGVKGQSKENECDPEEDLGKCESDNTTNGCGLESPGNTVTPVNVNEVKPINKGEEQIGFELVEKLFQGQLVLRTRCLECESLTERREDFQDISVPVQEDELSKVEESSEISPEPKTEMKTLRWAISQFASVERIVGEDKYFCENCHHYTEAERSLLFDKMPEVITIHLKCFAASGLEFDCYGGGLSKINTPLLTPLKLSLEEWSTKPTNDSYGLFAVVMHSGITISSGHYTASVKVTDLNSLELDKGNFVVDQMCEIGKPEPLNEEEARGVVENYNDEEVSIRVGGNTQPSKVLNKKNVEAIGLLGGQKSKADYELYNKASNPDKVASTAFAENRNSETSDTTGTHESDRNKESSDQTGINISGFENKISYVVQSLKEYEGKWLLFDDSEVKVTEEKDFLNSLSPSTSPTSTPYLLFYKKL
# Summary of the method: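 Enzyme-free wells gave the negative control, while test wells held 1nM USP1/UAF1 preincubated with compound for 15 min at room temperature. Ub-Rho at 150nM final started the reaction, and fluorescence at 480/540 nm was recorded kinetically.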
# [2] = molecular target: DNA dC->dU-editing enzyme APOBEC-3G (Homo sapiens) (UniProt Q9HC16); test: qHTS for inhibitors of Vif-A3G interactions: Validation (AID 588379); conditions: Vif-A3G protein interaction assay; series mostly up to 46.1 µM
# Sequence of DNA dC->dU-editing enzyme APOBEC-3G (Homo sapiens) (Q9HC16 whole entry, looked up): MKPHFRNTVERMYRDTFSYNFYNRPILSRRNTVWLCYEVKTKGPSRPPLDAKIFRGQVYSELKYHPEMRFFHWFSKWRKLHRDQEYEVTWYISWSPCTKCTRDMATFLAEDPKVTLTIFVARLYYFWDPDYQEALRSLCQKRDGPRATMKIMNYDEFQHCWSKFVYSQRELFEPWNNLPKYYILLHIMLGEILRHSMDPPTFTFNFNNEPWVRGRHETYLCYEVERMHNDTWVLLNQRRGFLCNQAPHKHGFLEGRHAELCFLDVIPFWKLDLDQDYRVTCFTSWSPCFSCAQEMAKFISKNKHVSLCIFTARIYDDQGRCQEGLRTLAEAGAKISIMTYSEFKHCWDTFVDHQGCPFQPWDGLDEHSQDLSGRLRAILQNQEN
# Summary of the method: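 Yellow fluorescence (Ex 488, Em 500-530) of Vif-coexpressing HeLa A3G-eYFP cells, scanned by Acumen cytometer, reports blocked A3G degradation. Cells plated at 700/well overnight at 37 deg C before compound addition, then a further overnight compound incubation at 37 deg C.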
SMILES,Potency [1],outcome [2]
Nc1ccccc1C(=O)O,inactive,
COP(=S)(OC)SCN1C(=O)c2ccccc2C1=O,inactive,
NNc1ccccc1,inactive,
COC1CC(=C(c2cccs2)c2cccs2)C[N+](C)(C)C1 (configuration not stated),inactive,
COP(=S)(OC)Oc1ccc(S(=O)(=O)N(C)C)cc1,inactive,
CN1C(=O)CC(=O)N(c2ccccc2)c2cc(Cl)ccc21,inactive,
Clc1ccc(C(c2ccc(Cl)cc2)C(Cl)(Cl)Cl)cc1,inactive,
C=CCN1C[C@H](C)N([C@H](c2ccc(C(=O)N(CC)CC)cc2)c2cccc(OC)c2)C[C@H]1C,inactive,inactive
COc1cc(OC)c(OC)cc1C=O,inactive,
CC(C)(C)c1ccc(O)cc1,inactive,
Cc1nnc2n1-c1ccc(Cl)cc1C(c1ccccc1Cl)=NC2,inactive,
FC1(F)C(F)(F)C(F)(F)C2(F)C(F)(F)C(F)(F)C(F)(F)C(F)(F)C2(F)C1(F)F (configuration not stated),79.4 µM (active),
Clc1cccc(SC2CCNCC2)n1,inactive,inactive
CC(C)(C)NCC(O)c1cc(Cl)c(N)c(C(F)(F)F)c1 (configuration not stated),inactive,
C[C@]12CC[C@@H]3c4ccc(OC(=O)N(CCCl)CCCl)cc4CC[C@H]3[C@@H]1CC[C@@H]2O,50.1 µM (active),
CN1C(=O)NC(=O)C(C)(C2=CCCCC2)C1=O (configuration not stated),inactive,
CCOP(=S)(OCC)Oc1ccc2c(C)c(Cl)c(=O)oc2c1,inactive,
CCC1(CC)C(=O)C=CNC1=O,inactive,
Cc1cc(=O)n(-c2ccccc2)n1C,inactive,
COc1ccc2c(c1)C13CCCC[C@@H]1C(C2)N(C)CC3 (some centres not stated),inactive,

SMILES,Potency [1],outcome [2]
O=C1Nc2ccc(Cl)cc2C(c2ccccc2Cl)=NC1O (configuration not stated),inactive,
COP(=S)(OC)Oc1ccc(SC)c(C)c1,inactive,
CN1C(=O)COc2c(C(=O)NC3CN4CCC3CC4)cc(Cl)cc21 (configuration not stated),inactive,
Nc1nc(N)nc(NC2CC2)n1,inactive,
CN1CCC(O)(c2ccc(F)cc2)C(C(=O)c2ccc(F)cc2)C1 (configuration not stated),inactive,
CNC(C)(C)Cc1ccccc1,inactive,
Oc1ccc(Cl)cc1,inactive,
Cc1nnc2n1-c1ccc(Cl)cc1C(c1ccccc1)=NC2,inactive,
COC(=O)C(c1ccccc1)C1CCCCN1 (configuration not stated),inactive,
O=C1CN=C(c2ccccc2)c2cc([N+](=O)[O-])ccc2N1,inactive,
O=C1c2ccccc2C(=O)c2ccccc21,inactive,
NC(=O)CS(=O)C(c1ccccc1)c1ccccc1 (configuration not stated),inactive,
CN1C(=O)C(O)N=C(c2ccccc2)c2cc(Cl)ccc21 (configuration not stated),inactive,
NC(=O)c1cc([N+](=O)[O-])cc([N+](=O)[O-])c1,inactive,
CC(C)NC(C)C,inactive,
Cc1cc(C(C#N)c2ccc(Cl)cc2)c(Cl)cc1NC(=O)c1cc(I)cc(I)c1O (configuration not stated),50.1 µM (active),
CCCC(C)(COC(N)=O)COC(N)=O,inactive,
Clc1ccc2c(c1)C(c1ccccc1)=NCc1nncn1-2,inactive,
Nc1ccc([As](=O)(O)O)cc1,inactive,
O=C1OC(c2ccc(O)c(S(=O)(=O)O)c2)(c2ccc(O)c(S(=O)(=O)O)c2)c2c(Br)c(Br)c(Br)c(Br)c21,50.1 µM (active),
